Screening results (PubChem BioAssay)
ALOX12 inhib: qHTS Assay for Inhibitors of 12-hLO (12-human lipoxygenase); Polyunsaturated fatty acid lipoxygenase ALOX12 (Homo sapiens), P18054; purified 12-hLO, xylenol orange hydroperoxide absorbance; Potency, µM (titrated, usually from 57.1 µM), most hits filed as inhibitors; 150,000 compounds, 0.12% hits; also: nearly all actives have a fitted effect of over 55% in size
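Purified human 12hLO (150 nM final) was preincubated with compounds for 15 min at room temperature in 25 mM Hepes pH 7.0, 0.01% Triton X-100, then reacted with 40 uM arachidonic acid for 30 min. Hydroperoxide was detected with ferrous iron/xylenol orange.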
IMPase inh: qHTS Assay for Identifying the Cell-Membrane Permeable IMPase Inhibitors. 120,000 tested, under 10 active. inhibition (IP1 accumulation), % at 46.1 µM. CHO-M1 cells, IP1 accumulation, HTRF TR-FRET ratio. Inositol monophosphatase 1 (Rattus norvegicus), P97697. AID 901, 2007; active = well fitted curve in the direction sought with a large enough effect in the signal ratio, not every such curve was filed as active; inconclusive = small, poorly fitted or top-dose-only effect, or a change in a side signal; inactive = no such curve, though single readings can be large or run the other way; the % refers to the signal ratio;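 also: cells stimulated with carbachol in lithium chloride buffer; higher means more IMPase inhibition seen as more IP1 and lower FRET ratio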
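CHO-M1 cells (CHO stably expressing M1 receptor), compound up to 46 uM final, stimulated with carbachol (50 uM as added) in buffer with 50mM LiCl, pH 7.4, 30 min at 37C. Cytosolic IP1 read by TR-FRET; AC50 from Hill fits.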
ALOX15B inhib: qHTS Assay for Inhibitors of 15-hLO-2 (15-human lipoxygenase 2) | Polyunsaturated fatty acid lipoxygenase ALOX15B (Homo sapiens), O15296 | purified 15hLO-2, xylenol orange hydroperoxide absorbance | Potency, µM (series often up to 57.1 µM), usual class: inhibitors | 110,000 compounds, 0.56% hits; also: nearly all actives have a fitted effect of over 60% in size
Target sequence (O15296 whole entry, looked up): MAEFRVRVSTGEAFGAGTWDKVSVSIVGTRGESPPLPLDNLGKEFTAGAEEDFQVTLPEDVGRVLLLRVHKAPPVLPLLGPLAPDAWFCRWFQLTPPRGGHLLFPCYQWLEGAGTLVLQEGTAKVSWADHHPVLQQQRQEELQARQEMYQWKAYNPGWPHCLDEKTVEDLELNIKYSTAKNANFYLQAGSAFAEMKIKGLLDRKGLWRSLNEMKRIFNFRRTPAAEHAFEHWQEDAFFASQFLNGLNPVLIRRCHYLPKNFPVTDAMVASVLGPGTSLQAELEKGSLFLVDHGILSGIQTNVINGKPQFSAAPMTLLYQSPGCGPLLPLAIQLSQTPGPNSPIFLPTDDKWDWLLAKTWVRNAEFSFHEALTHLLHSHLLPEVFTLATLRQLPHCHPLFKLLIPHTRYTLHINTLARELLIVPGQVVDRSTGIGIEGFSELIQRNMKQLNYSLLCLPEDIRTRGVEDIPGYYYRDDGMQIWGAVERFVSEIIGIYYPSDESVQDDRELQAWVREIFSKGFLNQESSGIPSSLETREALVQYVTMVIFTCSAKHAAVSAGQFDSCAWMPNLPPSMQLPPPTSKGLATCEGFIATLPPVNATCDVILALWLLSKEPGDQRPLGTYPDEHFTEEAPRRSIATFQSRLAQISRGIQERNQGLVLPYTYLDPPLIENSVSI
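Purified human 15hLO-2 (50 nM) preincubated 15 min with compound, then 45 uM arachidonic acid for 90 min at RT in 25 mM Hepes pH 7.5, 0.01% Triton X-100. Hydroperoxide detected by Fe-xylenol orange; 573/405 nm absorbance ratio.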
PNC assembly inh: High Content Assay for Compounds that inhibit the Assembly of the Perinucleolar Compartment. PC3M PTB-GFP, PNC prevalence imaging, 16 h; active compounds read low. activity change (PNC), negative = inhibition, % at 10 µM. 140,000 compounds, 3.1% hits. AID 2417, 2010;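 active = readout at or below -70, meaning at least 70% loss of cells showing the perinucleolar compartment, a nuclear body marking cancer cells; inconclusive = readout between -30 and a set limit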
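Read-out is percentage of cells bearing a perinucleolar compartment, from automated 20x imaging of fixed, Hoechst-stained PC3M PTB-GFP cells. Cells were seeded 4 h, then exposed 16 h to compound (23 nl of library stock) in duplicate plates.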
HPGD block: qHTS Assay for Inhibitors of HPGD (15-Hydroxyprostaglandin Dehydrogenase); 15-hydroxyprostaglandin dehydrogenase [NAD(+)] (Homo sapiens), P15428; purified HPGD, NADH fluorescence kinetic, PGE2 substrate; Potency, µM, most hits filed as inhibitors; 150,000 compounds, 4.3% hits; active = well fitted inhibition curve with a large enough effect, not every such curve was filed as active; inconclusive = small, poorly fitted or top-dose-only effect, or another doubt; inactive = no such curve, though single readings can be large or run the other way
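20 nM HPGD preincubated 15 min at room temperature with compound in 50 mM Tris-HCl pH 8, 0.01% Tween 20. Started with 1 mM NAD+ and 30 uM prostaglandin E2; NADH fluorescence (360/450 nm) read 5 times over 30-s intervals, last minus first.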
IMPase Li cell: qHTS Assay for Identifying the Cell-Membrane Permeable IMPase Inhibitors: Potentiation with Lithium; Potency, µM (top dose mostly 59.4 µM), usual class: inhibitors; 210,000 compounds, 0.35% hits; CHO-M1 cells, IP1 TR-FRET (IP-One), carbachol + lithium;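 also: IP1 builds up when IMPase is blocked and the TR-FRET signal falls; nearly all actives have a fitted effect of over 50% in size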
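CHO cells stably expressing M1 receptor (2000/well) were cultured 16–30 h, then exposed to compounds with a small lithium addition for 30 min at 37C. IP1 was measured by TR-FRET competition; AC50 from Hill fits.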
Hits are given with their value; . = inactive; ? = inconclusive; / = no result shown; [ ] = remark or other dose. Most compounds without a hit are left out; they make up all but 5.4% or so of the library. Unless noted, calls follow the shape of the dose curve; as a rule, active = well fitted curve in the direction sought with a large enough effect; inconclusive = small, poorly fitted or top-dose-only effect, or another doubt; inactive = no such curve, though single readings can be large; an effect the other way counts as inactive or inconclusive.

SMILES	ALOX12 inhib	IMPase inh	ALOX15B inhib	PNC assembly inh	HPGD block	IMPase Li cell
CC(=O)NS(=O)(=O)c1ccc(NC(=O)c2cc(-c3ccc(C)c(C)c3)nc3ccccc23)cc1	.	.	.	-96.3	.	.
C=CCOC(=O)N[C@@H](c1cccs1)C(C(C)=O)C(C)=O	/	/	/	/	.	.
c1ccc2c(c1)nnn2Cc1nnc2sc(-c3ccncc3)nn12	.	.	.	.	18µM	.
CCOc1ccc2c(c1)C(C)=CC(C)(C)N2	?	.	12.6µM	/	?	.
COc1ccc(O)c(-c2cc(-c3ccccc3[N+](=O)[O-])[nH]n2)c1	.	/	/	.	22µM	.
COc1ccc(-c2nc3cnc(N4CCNCC4)nc3n(CCC#N)c2=O)cc1	.	/	.	/	.	.
N#Cc1nc(COc2cccc(Cl)c2)oc1NCCc1ccccc1	/	.	/	/	/	/
N#Cc1cccc(-c2nccc(NCc3cccnc3)n2)c1	/	/	.	/	/	.
Cc1cc(N2CCC(C)CC2)nc(SCC(=O)c2ccccc2)n1	.	.	/	-118.9	.	.
COc1ccc(Nc2nc3ccc(Cl)cc3n3nnnc23)cc1OC	/	.	/	/	/	/
N#Cc1c2c(c(-c3ccccc3Cl)[nH]c1=S)CCCC2	/	/	/	/	/	10µM
Nc1nc(-c2cccnc2)cc(-c2cc(-c3cccnc3)nc(N)n2)n1	.[11.4 µM]	/	.[11.4 µM]	/	.	.
O=C(NCc1n[nH]c(=S)n1-c1ccccc1)c1cccs1	/	/	/	/	/	.
O=C(COC(=O)CCCOc1ccc(Cl)cc1Cl)NCc1ccccc1	.	/	/	.	?	.
c1c2c(cc3sc(N4CCCCC4)nc13)OCO2	.	.	.	.	22µM	.
O=C(c1ccc(F)cc1)c1ccc(N2CCCC2)cc1	.	.	?	.	28.2µM	.
Cc1ccccc1N(CC(=O)O)S(C)(=O)=O	.	.	/	-103.7	.	.
CC(C)CC(OC(=O)c1nsc(Cl)c1Cl)C(=O)NCc1cccs1 (stereo not given)	.	.	/	.	5µM	.
O=C1Nc2ccc(I)cc2/C1=C/c1cc(Br)c(O)c(Br)c1	.	.	?	/	3.5µM	.
C[C@@H](CN(C)C)CN1c2ccccc2CCc2ccccc21	.	.	.	/	.	.
CCN(Cc1ccccc1)C(=O)CS(=O)(=O)c1ccccc1	/	/	/	/	/	.
CCOC(=O)c1sc(NC(=O)c2nc3nc(C)cc(C(F)F)n3n2)c(C(=O)OC(C)C)c1C	/	.	/	/	/	/
COc1ccc(CCNC(=S)NC(=O)c2ccccc2)cc1OC	14µM	.	13µM	-101	25µM	.
CC[N+](CC)(CCO)CCCN1C(=O)C2CC=C(Cl)CC2C1=O (stereo not given)	.	.	.	-81	.	.
Cc1cccn2cc(CNC(=O)c3ccc(Br)o3)nc12	/	/	/	/	/	.
CC[n+]1c(/C=C(/C)SC)sc2ccccc21	.	.	/	.	/	/
O=S(=O)(Cc1ccccc1)N1CCCCCC1	.	.	.	.	.	.
CCCc1nn(C)c2c(=O)[nH]c(-c3ccccc3OCC)nc12	.	/	/	.	?	.
O=C(CN1CCNCC1)Nc1ccc(Oc2ccccc2)cc1	.	.	.	.	.	.
O=[N+]([O-])c1cc(/C=N/O)ccc1Sc1ccccc1	.	.	.	.	25.1µM	.
